Shown are actives, neighbours in structure and some others; about 19% of the full set was active somewhere.
HT1080NT lethal – qHTS for induction of synthetic lethality in tumor cells producing 2HG: qHTS for the HT-1080-NT fibrosarcoma cell line; HT-1080-NT fibrosarcoma viability, CellTiter-Glo ATP luminescence, 48 h; Potency, µM (top dose mostly 46.1 µM), for the others: at the highest dose activity, negative = less viability, most hits filed as cytotoxic; AID 686970, 2013; 360,000 tested, 1.6% active;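 further: NT is the 2HG producing partner of a matched IDH1 knockdown line; potency means the concentration at half of the fitted maximal effect; 0% = DMSO-treated cells and -100% = media-only wells without cells; nearly all actives have a fitted effect of over 55% in size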
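Compounds were tested in concentration-response format on HT-1080-NT cells for 48 hours at 37 degrees C. Cell viability came from CellTiter-Glo luminescence; curves were classified by r2, response magnitude and activity.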
HT1080 IDH1KD tx – qHTS for induction of synthetic lethality in tumor cells producing 2HG: qHTS for the HT-1080-IDH1KD cell line | HT-1080 IDH1 knockdown viability, ATP luminescence, 48 h | Potency, µM (highest dose often 46.1 µM), for the others: at the highest dose activity, negative = toxicity, usual class: cytotoxic | 360,000 tested, 2% active | AID 686971, 2013;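 further: potency means the concentration at half of the fitted maximal effect; 0% = DMSO wells and -100% = cell-free medium wells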
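Luminescent ATP read-out (CellTiter-Glo, 10 min at room temperature) after 48 h compound exposure at 37 °C gave viability of IDH1-knockdown HT-1080 cells. Activity was normalised to DMSO and cell-free wells, then fitted as concentration-response curves.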
TDP1 cell CPT – qHTS for Inhibitors of human tyrosyl-DNA phosphodiesterase 1 (TDP1): qHTS in cells in presence of CPT. chicken DT40 Tdp1-/-;hTDP1 cells + 20 nM CPT, ATP luminescence, 48 h. Potency, µM (top dose mostly 46.2 µM), for inactives: top-dose activity change, negative = growth inhibition, actives largely listed as inhibitors. 420,000 tested, 12% active; further: potency means the concentration at half of the fitted maximal effect; nearly all actives have a fitted effect of over 55% in size
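Cell growth measured by CellTiter-Glo luminescence after a minimum 48 h, 37 C compound exposure with 20 nM CPT in Tdp1-knockout DT40 cells stably expressing hTDP1, seeded 400/well; qHTS titration format.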
IL1B secr inh – qHTS for Inhibitors of Inflammasome Signaling: IL-1-beta AlphaLISA Primary Screen; activity change, % at 57.5 µM; THP-1 LPS/ATP IL-1B secretion, AlphaLISA, 16 h; active compounds read low; 360,000 tested, 4.7% active; AID 743279, 2014; in the data active means activity change below about -50%; inconclusive means mostly about -30% to -49%
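Secreted IL-1B measured by AlphaLISA bead assay after 16 h compound exposure of THP-1 cells; compounds (final up to 57.5 uM) added 1 h before LPS (250 ng/mL) and ATP (1.25 mM) stimulation; lower signal means less secretion.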
TDP1 cell noCPT – qHTS for Inhibitors of human tyrosyl-DNA phosphodiesterase 1 (TDP1): qHTS in cells in absence of CPT; DT40 Tdp1-/- hTDP1 cells, no CPT, ATP luminescence, 48 h; Potency, µM (top dose mostly 46.2 µM), for the others: at the highest dose activity change, negative = growth inhibition, actives largely listed as inhibitors; 420,000 tested, 15% active; AID 686978, 2013; further: potency means the concentration at half of the fitted maximal effect; nearly all actives have a fitted effect of over 55% in size
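Camptothecin absent (DMSO only). Human TDP1-complemented DT40 knockout cells, 400 cells/well, 37 °C for minimum 48 hr; ATP measured via CellTiter-Glo, 30 min dark incubation, luminescence.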
An asterisk follows results filed as active; ? = inconclusive; nt = not tested or not shown. Unless noted, the call rests on the fitted dose curve; in most records, active means well fitted curve in the direction sought with a large enough effect; inconclusive means small, poorly fitted or top-dose-only effect, or another doubt; inactive means no such curve, though single readings can be large; an effect the other way counts as inactive or inconclusive. Unless noted, on the % scale 0 is the no-effect control and ±100 the full control effect.

SMILES | HT1080NT lethal | HT1080 IDH1KD tx | TDP1 cell CPT | IL1B secr inh | TDP1 cell noCPT
COc1cccc(OCc2cc(C(=O)N3CCC(C(O)C(C)C)CC3)no2)c1 (configuration not stated) | 10.3% | 1.5% | ? | 1.0 | ?
Cc1ccc2sc(N(CCCN(C)C)C(=O)c3ccc(S(=O)(=O)N4CCOCC4)cc3)nc2c1C | -6.2% | 5.0% | ? | ? | ?
CS(=O)(=O)N1CCC2(CC1)CN(c1cccc(-c3ccccc3)c1)C2 | nt | nt | ? | nt | 18.4µM*
COc1ccc(Oc2ncc3nc(C)c(=O)n(-c4ccc(OC)cc4)c3n2)cc1 | nt | nt | 0.3% | nt | ?
CCCCNC(C(=O)Nc1ccc(Cl)c([N+](=O)[O-])c1)c1ccccc1 (configuration not stated) | -16.0% | -6.0% | ? | ? | 20.6µM*
O=C(CSc1nnc(-c2ccccc2)c2ccccc12)NCCN1C(=O)CSC1=O | -0.4% | -8.3% | -0.7% | ? | 0.6%
COc1ccc(NC(=O)C(C)n2nc(-c3ccc(C)c(C)c3)ccc2=O)cc1OC (configuration not stated) | nt | nt | 23.1µM* | nt | 16.4µM*
COc1ccc(-c2nnc(OCc3ccccc3)c3ccccc23)cc1 | -20.1% | -9.0% | ? | -86.6* | ?
CC(C)CCNC(=O)CSCc1cnn(-c2ccccc2)c1-n1cccc1 | nt | nt | 20.6µM* | nt | 20.6µM*
CC(C)c1cccc(-c2ccc3c(c2)S(=O)(=O)c2cccc(C(=O)O)c2C3=O)c1 | 4.2% | 2.6% | 9.6% | 3.5 | -2.3%
Cc1noc(C)c1-c1ccc(C(=O)Nc2cccc(NS(C)(=O)=O)c2)c2occc12 | -4.5% | -11.7% | ? | 5.4 | ?
CCN(CC(=O)Nc1ccc(NC(C)=O)cc1)C(=O)/C=C/c1cn(-c2ccccc2)nc1-c1ccc(C)cc1 | -26.9% | -24.3% | ? | ? | 20.6µM*
Cc1cccc2cc(CN(Cc3cccnc3)C(=O)c3ccccc3F)c(Cl)nc12 | -3.8% | 1.9% | ? | -6.7 | ?
CC(=O)N1CCCc2cc(S(=O)(=O)N3CCCC(C(=O)NCc4ccccc4Cl)C3)ccc21 (configuration not stated) | 9.6% | 0.3% | 20.6µM* | -15.0 | 25.9µM*
CCOC(=O)C(C#N)=C1CCN(Cc2ccccc2)CC1 | -0.7% | -2.4% | -10.8% | -18.5 | -11.6%
O=C(CSc1nc(=O)n(CCN2CCOCC2)c2c1CCCC2)Nc1ccc(F)cc1F | -2.3% | -2.0% | 2.8% | -12.5 | -1.9%
CCN(CC)CCCOC(=O)c1ccc(OC)cc1O | -14.7% | 15.0% | 1.9% | -4.6 | 3.9%
CCCCC(=O)NC(=S)Nc1c(C)cc(Br)cc1C | 0.9% | 1.4% | 20.6µM* | 31.1 | 18.4µM*
S=C1SCN(CCc2ccccc2)CN1CCc1ccccc1 | -5.7% | -16.6% | ? | -0.6 | 18.4µM*
Cc1nnsc1C(=O)Nc1ccc(S(=O)(=O)N2CCCCC2)cc1 | -4.3% | -9.9% | 20.6µM* | -14.8 | ?
OC(COc1ccc2ccccc2c1Br)Cn1cnc(-c2ccccc2)c1 (configuration not stated) | ? | ? | ? | -95.8* | ?
C=C(C)Cn1c(CN(C)Cc2ccccc2)nc2c1c(=O)n(C)c(=O)n2C | -8.6% | -12.3% | 7.31µM* | 0.0 | 5.17µM*
CCN(CC)S(=O)(=O)c1ccc(N2CCOCC2)c(NC(=O)c2ccccc2)c1 | 11.6% | 0.7% | ? | -1.8 | ?
COc1ccc(C(C(=O)NCc2ccccc2)N(C(=O)c2snc(C(N)=O)c2N)c2ccccc2OC)cc1 (configuration not stated) | -11.9% | -9.0% | ? | -54.5* | ?
Cn1cccc1/C=N\NC(=O)C1COc2ccc(C(C)(C)C)cc2O1 (configuration not stated) | -12.7% | -1.7% | -2.3% | 2.5 | ?
SMILES | HT1080NT lethal | HT1080 IDH1KD tx | TDP1 cell CPT | IL1B secr inh | TDP1 cell noCPT
Cc1ccc(-c2noc(CN(C(=O)C(c3ccccc3)c3ccccc3)C(C)C)n2)cc1 | -0.2% | -17.4% | 18.4µM* | ? | 14.6µM*
Cc1cccc(N2CCN(Cc3nnc(-c4ccccc4C)o3)CC2C)c1 (configuration not stated) | nt | nt | 13µM* | nt | ?
CCN(Cc1ccncc1)C(=O)c1cc(COc2c(F)cccc2F)on1 | 21.4% | 3.4% | ? | -5.4 | -29.9%
O=C(c1ccc(Cl)cc1)N1CCc2c([nH]c3ccccc23)C1C(F)(F)F (configuration not stated) | -8.1% | -2.9% | 3.7% | 4.7 | ?
c1coc(-c2nc3ccccn3c2Nc2ccc3c(c2)OCCO3)c1 | nt | nt | ? | nt | -91.5%
CN(C)c1ccc2nc3ccc(=O)cc-3sc2c1 | ? | ? | 1.64µM* | -15.8 | 1.64µM*
CCOC(=O)c1[nH]c(=S)n(-c2ccccc2)c1C(=O)OCC | 6.4% | 0.1% | 11.5% | 6.3 | 1.7%
Cc1ccc(OCC(=O)Nc2ccc3[nH]c(=O)sc3c2)cc1 | nt | nt | 5.4% | nt | -24.8%
CC(=O)C[C@H]1SC[C@@H](C(C)C)N1S(=O)(=O)c1ccc(C)cc1 | -1.9% | 7.7% | 9.2µM* | 8.1 | 13µM*
O=c1[nH]c(SCc2nc3c(cnn3-c3ccccc3)c(=O)[nH]2)nc2ccccc12 | -21.0% | ? | ? | 4.9 | 20.6µM*
CC(=O)N1c2ccc(S(=O)(=O)NCCC(=O)Nc3ccc(F)cc3)cc2CC1C (configuration not stated) | 4.3% | 4.6% | ? | 43.6 | ?
CCc1ccc(C(C)NC(=S)NC2CCCCC2)cc1 (configuration not stated) | -4.6% | -0.8% | ? | 9.7 | ?
Cc1cc(Cn2nc(C(=O)NCc3cccc(C(F)(F)F)c3)cc2-c2ccccc2)on1 | -1.2% | -1.1% | ? | -24.3 | ?
Cc1ccc(NCc2cccn2-c2nnc(N3CCC(C(=O)NCCc4ccc(Cl)cc4)CC3)s2)cc1 | nt | nt | ? | nt | 13µM*
CCN1CCN(c2oc(-c3ccco3)nc2C#N)CC1 | 23.9% | 13.7% | 9.4% | -9.2 | 0.4%
CCOC(=O)c1c(-c2ccccc2)oc2ccc(O)c(CN3CCCC3)c12 | ? | ? | 23.1µM* | -60.0* | 20.6µM*
O=C(COC(=O)c1ccccc1SCC(=O)NC1CCS(=O)(=O)C1)NC1CCS(=O)(=O)C1 (configuration not stated) | 3.1% | 4.2% | 6.5% | 0.0 | 27.6%
